{"source": "the supplement of paper PMC10941209", "note": "Unmarked numbers belong to inactive results."}
{"test_system": "Toxoplasma gondii RH 2F1 tachyzoites (intracellular in HFF)", "assay": "parasite survival relative to DMSO control; higher = less antiparasitic activity, active = 20 or less", "settings": "1 µM; 72 h", "method": "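Primary single-dose screen of the MMV Pandemic Response Box at 1 uM against T. gondii RH-2F1 (beta-galactosidase) tachyzoites in HFF cells, 72 h at 37 C. Parasite growth read by CPRG absorbance at 570 nm and normalised to DMSO-treated infected controls (% survival); pyrimethamine was the reference drug. The paper calls at least 80% inhibition a hit.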"}
{"compound": "CCC(C)(C)c1ccc(CC(C)CN2C[C@@H](C)O[C@@H](C)C2)cc1", "note": "(stereo not given in full)", "parasite survival": "35.1%"}
{"compound": "CN(C)CCNC(=O)c1cccc2cccnc12", "parasite survival": "62%"}
{"compound": "CN(C)[C@@H]1C(=O)C(C(N)=O)=C(O)[C@@]2(O)C(=O)C3=C(O)c4c(O)c(NC(=O)CN5CCCC5)cc(F)c4C[C@H]3C[C@@H]12", "parasite survival": "34.5%"}
{"compound": "N#Cc1c(F)c(Cl)c(NCc2ccccc2)c(C#N)c1F", "parasite survival": "31.9%"}
{"compound": "CN(C)CC(=O)Nc1ccc2[nH]c(=O)c3ccccc3c2c1", "parasite survival": "55.3%"}
{"compound": "OCCC#Cc1nc(-c2ccc(F)cc2)c(-c2ccncc2)n1CCCc1ccccc1", "parasite survival": "9.3% (active)"}
{"compound": "CC#C[C@]1(O)CC[C@H]2[C@@H]3CCC4=CC(=O)CCC4=C3[C@@H](c3ccc(N(C)C)cc3)C[C@@]21C", "parasite survival": "45.7%"}
{"compound": "COc1ccc(SCC(=O)N2c3ccccc3Sc3ccccc32)cc1", "parasite survival": "47.4%"}
{"compound": "Fc1ccc2c(/C=C/c3nnn[nH]3)c[nH]c2c1", "parasite survival": "47.3%"}
{"compound": "Cc1ccc(C)c(OCCCCCCN2C[C@H](O)[C@@H](O)[C@H](O)[C@H]2CO)c1", "parasite survival": "62.8%"}
{"compound": "O=[N+]([O-])c1ccc2c(CCc3c[nH]c4ccccc34)c[nH]c2c1", "parasite survival": "43.3%"}
{"compound": "Nc1nnnn1CCOc1c2[nH]c3ccc(Cl)cc3c2cc2c1[nH]c1ccc(Cl)cc12", "parasite survival": "28.5%"}
{"compound": "CC(C)(C)c1ccc(Oc2ccc(N)cc2)cc1", "parasite survival": "81.4%"}
{"compound": "O=C(O)c1sccc1S(=O)(=O)n1ccc2cc(Br)ccc21", "parasite survival": "66.8%"}
{"compound": "COc1ccc2cc3[n+](cc2c1OCCN(CCn1cncn1)Cc1ccc(F)cc1F)CCc1cc2c(cc1-3)OCO2", "parasite survival": "47.3%"}
{"compound": "Nc1nc2c(Cc3cccnc3)c[nH]c2c(=O)[nH]1", "parasite survival": "72.8%"}
{"compound": "CCC(CC)[C@H](NC(C)=O)[C@@H]1[C@H](O)[C@@H](C(=O)O)C[C@H]1NC(=N)N", "parasite survival": "69.6%"}
{"compound": "OC1O[C@H](CSc2ccc(F)cc2)[C@@H](O)[C@H]1O", "note": "(stereo not given in full)", "parasite survival": "49.9%"}
{"compound": "Cc1onc(-c2ccccc2Cl)c1C(=O)N[C@@H]1C(=O)N2[C@@H]1SC(C)(C)[C@@H]2C(=O)O", "parasite survival": "50.5%"}
{"compound": "CN(C/C=C/C#CC(C)(C)C)Cc1cccc2ccccc12", "parasite survival": "41.6%"}
{"compound": "O=S(=O)(Nc1cccc2cccnc12)c1ccccc1", "parasite survival": "24.5%"}
{"compound": "O=c1ccc2ncc(=O)n3c2n1CC3CN1CCC(NCc2cc3c(cn2)OCCC3)CC1", "note": "(stereo not given)", "parasite survival": "44.7%"}
{"compound": "COc1cc(Cc2cc(N)nc(N)n2)cc(OC)c1OC", "parasite survival": "31%"}
{"compound": "COc1ccccc1NC(=O)c1ccccc1Sc1ccc([N+](=O)[O-])cc1", "parasite survival": "52%"}
{"compound": "CCc1oc2ccccc2c1C(=O)c1ccc(O)cc1", "parasite survival": "29.1%"}
{"compound": "CNc1nc(=O)[nH]cc1F", "parasite survival": "60.5%"}
{"compound": "CCc1nc2ccc(Cl)cn2c1C(=O)NCc1ccc(N2CCC(c3ccc(OC(F)(F)F)cc3)CC2)cc1", "parasite survival": "28.9%"}
{"compound": "O=C(NCc1ccc2c3c(cccc13)C(=O)N2)c1cccs1", "parasite survival": "75.5%"}
{"compound": "CCCCSc1nc(N)c2[nH]c(=O)c(=O)n(Cc3ccccc3)c2n1", "parasite survival": "26.1%"}
{"compound": "O=C(O)c1cc(-c2ccc(Br)cc2)nc2ccc(Cl)cc12", "parasite survival": "72.8%"}
{"compound": "COc1cc2c(O)c3c(c(-c4ccc5c(c4)OCO5)c2cc1OC)C(=O)OC3", "parasite survival": "46.1%"}
{"compound": "O=C(NCc1ncc(C(F)(F)F)cc1Cl)c1c(Cl)cccc1Cl", "parasite survival": "45.4%"}
{"compound": "CC1(C)C[C@H]1C(=O)N/C(=C\\CCCCSC[C@@H](N)C(=O)O)C(=O)O", "parasite survival": "94.5%"}
{"compound": "CC[N+]1(C/C2=C/CCCCCC2)CCC(NC(=O)C2c3cc(Cl)ccc3Oc3ccc(Cl)cc32)CC1", "note": "(stereo not given)", "parasite survival": "59.8%"}
{"compound": "COc1ccc2c(c1)cc(CNC(=O)c1cc3ccccc3o1)n2CC(=O)O", "parasite survival": "64.2%"}
{"compound": "NC(=O)c1c(N)sc2c1CCCCC2", "parasite survival": "48.8%"}
{"compound": "Cc1c(OCC(F)(F)F)ccnc1C[S+]([O-])c1nc2ccccc2[nH]1", "note": "(stereo not given)", "parasite survival": "45.7%"}
{"compound": "c1ccc(Cn2c(-c3ccccn3)nc3ccccc32)cc1", "parasite survival": "61.7%"}
{"compound": "CC1CN(c2ncnc3c2c(-c2ccccc2)cn3-c2ccc(F)cc2)CC(C)O1", "note": "(stereo not given)", "parasite survival": "34.4%"}
{"compound": "O=P(O)(O)C(CCCc1cccc(Oc2ccccc2)c1)S(=O)(=O)O", "note": "(stereo not given)", "parasite survival": "65.2%"}
